In PubChem BioAssay (NCI):
Compounds without any hit were thinned out: in the full panel of roughly 83,000, 20% have a hit.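 96-well plates, one dose, 48 hours. Percent growth reported; active if below 10.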 Values without a mark were called inactive. The source made the active and inactive calls.

System: MDA-MB-468 breast
Test: NCI-60 one-dose screen, 48 h (100 = growth as untreated, 0 = no growth, -100 = all killed)
Conditions: 10 µM unless noted

| SMILES | growth |
| --- | --- |
| O=C(C1=Cc2cc3ccccc3n2Cc2cnnn21)c1ccc(F)cc1 | 99.4% |
| O=C(/C=C/c1ccc(Cl)cc1)c1ccc(O)c(CN2CCN(c3cc4c(cc3F)c(=O)c(C(=O)O)cn4C3CC3)CC2)c1 | 40.9% |
| O=C(COc1cccc(/C=C2\Cc3ccc(Cl)cc3C2=O)c1)Nc1nccs1 | 21.9% |
| OCCNc1nc(Nc2ccc(Cl)c(Cl)c2)nc2ccccc12 | -10.6% (active) |
| O=C(NC(=S)Nc1ccc(-c2nc3ccccc3[nH]2)cc1)c1ccc2ccccc2c1 | 13.6% |
| COc1ccc2c(C3=C(c4cn(C)c5ccccc45)C(=O)NC3=O)coc2c1 | 30.5% |
| Cc1ccc(/C=C2\COc3ccc(O)c(O)c3C2=O)cc1 | -18.5% (active) |
| N=C(N)c1ccc(-c2ccc(/C=C/c3ccccc3)s2)cc1 | -67.3% (active) |
| CCCCSc1cc(C)nc(N)n1 | 95.8% |
| C=CCNc1nc(NN2C(=O)c3cccc4cccc(c34)C2=O)nc(-n2cnc3ccccc32)n1 | 80.5% |
| Cc1cc(C(=O)Nc2sc3c(c2C(N)=O)CCC(=O)C3)ccc1OCCN1CCCCC1 | 112% |
| COc1cc(CNC(=O)Cc2ccccc2[N+](=O)[O-])ccc1OCC(=O)NO | 98.7% |
| COc1ccc(C(=O)O)cc1.[Ag] | 93.9% |
| CC1Cc2ccccc2O1 (stereo not given) | 120% |
| O=C(CN1C(=O)NC2NC(=O)NC21)N/N=C/c1ccc(Cl)cc1Cl (stereo not given) | 99.9% |
| CCCCCCCCCCCCCCCCCCOc1ccccc1CC(=O)NCC[N+]1(C)CCCC1 | 3.53% (active) |
| O=C(CN1CCN(c2cc3c(cc2F)c(=O)c(C(=O)O)cn3C2CC2)CC1)Nc1cc(=O)[nH]c(=O)[nH]1 | 89.7% |
| COc1ccc2[nH]c(O)c(/C=c3/cc4c(c(-c5ccc(F)c(OC)c5)n3)=Nc3ccccc3-4)c2c1 | -70.4% (active) |
| NC(N)=N/N=C/c1ccc(-c2ccc(-c3ccc(Cl)cn3)s2)cc1 | 94.4% |
| C=C1C(=O)O[C@H]2[C@H]1CC/C(COC(=O)NCc1[nH]nc3ccccc13)=C\CC[C@@]1(C)O[C@@H]21 | 20.4% |

| SMILES | growth |
| --- | --- |
| CNC(=O)c1cc(Oc2ccc3c(c2)sc2nc(-c4cc(OC)c(OC)c(OC)c4)cn23)ccn1 | 4.35% (active) |
| COc1ccc(C(=O)Nc2cccc(-c3cc(=O)c4c(OC)c(OC)c(OC)cc4o3)c2)cc1 | 75.2% |
| CC1=CN2C(=NC3=C(CCCC/C3=C\c3ccccc3)C2c2ccccc2)S1 (stereo not given) | 116% |
| COc1ccc(C(=S)N2CCN(c3cccc(Cl)c3)CC2)cc1 | 88.4% |
| O=C1CCCc2nc3sc4c(=O)n(-c5ccccc5Cl)nnc4c3cc21 | 85.9% |
| CC1(C)C(N)=Nc2cc(OCCCCN3Cc4ccccc4C3)c(OCC3CC3)cc21 | 42.2% |
| COCc1nc(NS(=O)(=O)c2ccc(N)cc2)nc(C)c1Br | 99.1% |
| Cc1occc1-c1nc2s/c(=C/c3ccc(-c4cc(C(F)(F)F)ccc4Cl)o3)c(=O)n2n1 | 108% |
| CC(=O)N1N=C(c2cccc(-n3cccc3)c2)CC1c1cccc(F)c1 (stereo not given) | 90.4% |
| Fc1ccccc1Nc1ccc2nnc(-c3ccncc3)n2n1 | 105% |
| O=C(Nc1ccc(Cl)c(C(F)(F)F)c1)Nc1ccc2c(ccn2C(=O)c2cccc(F)c2)c1 | 9.28% (active) |
| CN(C)C1CCN(C(=O)c2ccc(NC(=O)Nc3ccc(-c4nc(N5CCOCC5)c5cccn5n4)cc3)cc2)CC1 | -60.1% (active) |
| COc1cc(C2C3=C(COC3=O)N(CCO)c3cc4c(cc32)CCC4)cc(OC)c1O (stereo not given) | -21.7% (active) |
| CCN(CC)CCn1nc2c3c(cccc3c1=O)-c1ccccc1-2 | 25.9% |
| COc1ccc(-c2[nH]c3ccccc3c2C=C(C#N)C#N)cc1 | -19.8% (active) |
| Cc1cc(Nc2ccc(C(=O)N3CCCC3)cc2)nc(NCCCNc2ccnc3cc(Cl)ccc23)n1 | 40% |
| CSc1nc2c(c(=O)[nH]1)C1(C(=O)Nc3ccccc31)c1c(nc(SC)[nH]c1=O)N2 | 93.1% |
| CCCC(=O)NC(c1ccc2c(c1)OCO2)c1cc(Cl)c2cccnc2c1O (stereo not given) | 7.89% (active) |
| Ic1ccc(SSc2ccc(I)cc2)cc1 | 108% |
| C(=C1c2ccccc2-c2ccccc21)c1ccncc1 | 0.207% (active) |
